Most compounds without a hit are left out; they make up all but 4.8% or so of the library.
DAX1 inh-1 = blocks DAX1 repression of SF-1 activated StAR promoter; 370,000 tested, 1.1% active; HEK293T StAR-luciferase reporter, SF-1/DAX-1 repression relief; inhibition, % at 6.8 µM;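 active = inhibition above the mean over all tested compounds plus 3 SD, cut at about 3.6% in these data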;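 also: 0% = DAX-1 cells with DMSO and 100% = cells lacking DAX-1 with DMSO; higher inhibition means more luminescence from relief of DAX-1 repression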
hgDAF-12 ag = agonists of H. glycines DAF-12 nuclear receptor | activation, % at 6.8 µM | HEK293 GAL4-hgDAF12 UAS-luciferase reporter, agonist luminescence; normalized to butyrate control | 370,000 tested, 1.8% active;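 active = activation above a cutoff set at the mean of all screened compounds plus 3 SD, cut at about 10% in these data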;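 also: 0% = DMSO wells and 100% = sodium butyrate wells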
hcDAF12 agonist = H. contortus DAF-12 activation, primary screen; HEK293 hcDAF-12 lit1-tk-luc reporter, luminescence; 0% DMSO, 100% Δ7-dafachronic acid; activation, % at 6.8 µM; 370,000 tested, 1.4% active; AID 652067;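 active = activation above the mean of all tested compounds plus 3 SD, cut at about 5.5% in these data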;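 also: 100% = response to 3 µM Δ7-dafachronic acid high control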
ssDAF-12 act = S. stercoralis DAF-12 activation, primary screen | HEK293 ssDAF-12/GRIP1 lit1-tk-luc reporter, luminescence; % of 3 µM dafachronic acid response | activation, % at 6.8 µM | 370,000 tested, 1% active;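 active = activation above the mean over all tested compounds plus 3 SD, cut at about 0.9% in these data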;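 also: 0% = DMSO-only wells and 100% = 3 µM delta7-dafachronic acid wells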
SMARCA2 act = increases SMARCA2 function in MMTV reporter cells; MG213 cells, MMTV-luciferase reporter, dexamethasone, overnight; activation, % at 9.1 µM; 370,000 tested, 1% active; in the data active = activation above about 7.8%;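 also: 0% = vehicle wells and 100% = reference activator wells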
DAX1 inh-2 = inhibitors of human orphan nuclear receptor DAX1 (NR0B1) | 340,000 tested, 0.99% active | HEK293 Gal4-DAX1 luciferase reporter, luminescence | inhibition, % at 6.75 µM;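 active = inhibition above the mean over all tested compounds plus 3 SD, cut at about 4.2% in these data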;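 also: 0% = DAX1-transfected cells with DMSO and 100% = empty-vector control cells with DMSO; inhibition shows as a rise in luminescence from relieved DAX1 repression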
Target sequence (P51843 207-470 limits assumed): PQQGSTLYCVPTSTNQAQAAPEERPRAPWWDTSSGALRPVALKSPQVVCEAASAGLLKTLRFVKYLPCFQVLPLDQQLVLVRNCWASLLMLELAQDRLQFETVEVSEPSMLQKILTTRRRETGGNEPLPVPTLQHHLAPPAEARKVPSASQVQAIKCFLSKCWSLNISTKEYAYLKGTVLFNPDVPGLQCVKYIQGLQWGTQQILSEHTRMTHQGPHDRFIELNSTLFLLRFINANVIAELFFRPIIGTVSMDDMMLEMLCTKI
SMARCA2 conf = confirmation of SMARCA2 (BRM) function activators. shares compounds with SMARCA2 act. MG213 cells, MMTV-luciferase with dexamethasone, luminescence, overnight; MG213 cells expressing E1A, Rb sequestered; DMSO wells 0%, reference activator 100%. activation, % at 9.1 µM. 3,500 tested, 30% active;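 active = activation above its plate's cutoff, the mean activation of tested wells plus 3 SD, cut at about 7.9% in these data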
GAL4-VP16 Luc = GAL4-VP16 reporter activation counter-screen; 3,500 tested, 41% active; activation, % at 9.1 µM; AID 686939; HEK293 GAL4-VP16 pG5luc reporter, luciferase luminescence; scaled: DMSO wells 0%, SAHA wells 100%; shares compounds with SMARCA2 act;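 active = activation above the solvent-only control well mean plus 3 SD, averaged across control plates, cut at about 5.2% in these data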
Numbers without * were called inactive; . = no result shown.

SMILES	DAX1 inh-1	hgDAF-12 ag	hcDAF12 agonist	ssDAF-12 act	SMARCA2 act	DAX1 inh-2	SMARCA2 conf	GAL4-VP16 Luc
Cc1ccc(NC(=O)C2CC(=O)N(C(C)C)C2)cc1Cl (centres undefined)	0	-2	0	-2	8.3*	2	1	0
Oc1cccc(C=NCc2ccccc2)c1O	-1	-1	-1	-1	2	-1	.	.
Cc1cccc(C(=O)NCC(=O)N(C)Cc2nc3ccccc3c(=O)[nH]2)c1	-1	1	0	-1	-2	0	.	.
COc1ccc(C2=Nn3c(nnc3-c3ccccc3Cl)SC2)cc1OC1CCOC1 (centres undefined)	0	-2	-2	-1	11*	1	18*	5
CC(C)NC(=O)c1ccc(N(Cc2ccc(Cl)cc2)S(C)(=O)=O)cc1	1	-2	-2	-2	2	0	.	.
Cc1ccsc1/C=N/NC(=O)c1ccc([N+](=O)[O-])cc1	0	8	-1	-1	0	1	.	.
COc1ccc2nc(N)sc2c1	0	5	3	-1	-3	1	.	.
Cc1cccc(Nc2nnc(SCC(=O)NC(=O)CN3CCCC3=O)s2)c1	1	2	0	0	2	1	.	.
OCCCNc1nc(-c2ccc(Cl)cc2)nc2ccccc12	0	1	-1	-1	4	-1	.	.
COc1ccc(NS(=O)(=O)c2csc(C(=O)N3CCCC3)c2)c(OC)c1	0	-1	-1	0	3	2	.	.
CCN(CC)C(=S)SCC(=O)Nc1nc(=O)c2ccccc2s1	1	0	0	-1	8.5*	0	2	2
CC(=O)Nc1cccc(C(=O)N/N=C/c2cccc(C)n2)c1	0	2	1	-1	11*	0	-5	-1
Cc1cc(C(=O)OCc2nc3ccccc3s2)c(C)o1	0	7	4	-1	4	1	.	.
CN(C)c1ccc(C(=O)/C=C/c2ccccc2)cc1	2	10	1	-1	10*	2	8.6*	14*
O=C(Nc1ccccn1)c1cccc(S(=O)(=O)N2CCOCC2)c1	1	-1	-1	-1	1	1	.	.
CCSc1nc(N2CCOCC2)c2ccccc2n1	0	-1	-2	-1	13*	0	3	1
CC(=O)N/C(=N\c1nc(C)cc(C)n1)Nc1ccccc1Cl	0	0	1	-1	8.3*	-1	4	1
N#C/C(=C/c1ccc(N2CCOCC2)o1)C(=O)Nc1ccccc1	3	11*	5.9*	0	8.8*	1	7	11*
CN(C)c1ccc(/C=C/C(=O)c2ccccc2)cc1[N+](=O)[O-]	1	4	1	-1	9.3*	1	7	1
CCCCCOc1ccc(Cn2ccnc2)cc1[N+](=O)[O-]	0	-3	-2	-2	1	-3	.	.
CCOc1ccc(NC(=O)CN2C(=O)NC(C)(c3ccc4c(c3)OCCCO4)C2=O)cc1OCC (centres undefined)	1	-2	-1	-1	2	0	.	.
C=CCN1C(C(=O)OC)CN(Cc2cn(Cc3ccc(Cl)cc3)nn2)CCS1(=O)=O (centres undefined)	-1	-1	-3	-1	8.5*	.	2	2
O=C1SC(Cc2ccccc2)C(=O)N1c1ccccc1 (centres undefined)	0	-1	-1	0	8.3*	.	-4	0
O=C(/C=C/c1ccc(Cl)cc1Cl)N1CCN(c2ccc([N+](=O)[O-])c(N3CCOCC3)c2)CC1	0	-2	1	-1	9.9*	0	0	2
CC(=O)N/C(N)=N/c1nc2cc(C)ccc2o1	2	11*	4	1	8.9*	2	6	9.6*
